Assay results from PubChem BioAssay (EPA / NIEHS).
Values joined by “and” are separate entries in the source; they are usually repeats but may differ in a detail not shown here. Equal values may be shown once. More than one record can exist for a structure, and the calls need not agree. Active and inactive are the calls of the source. Rule for the calls: active = hit-call score of the fitted dose curve at least 0.9, where 1 is the maximum; inactive = score below 0.9.

Experiments:
Conditions in all cases: primary human HUVEC with PBMC; actives raise or lower the signal
[1] = read-out: Monocyte Chemoattractant Protein-1 (MCP1), CCL2 (gene 6347); test: BSK_LPS_MCP1: BioMAP Diversity Plus: LPS Assay for Monocyte Chemoattractant Protein-1 (MCP1) Biomarker Activity (AID 2283081);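 for AC50: secreted MCP-1 protein quantified by ELISA in culture supernatant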
In short: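 LPS-stimulated HUVEC/PBMC co-culture; chemical, 24 h; MCP-1 by ELISA; bidirectional fit vs DMSO; cytotoxicity via SRB (0.1% stain, 10% TCA fix, 560 nm) in parallel wells.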

[2] = BSK_LPS_PGE2: BioMAP Diversity Plus: LPS Assay for Prostaglandin E2 (PGE2) Biomarker Activity (AID 2283082);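 for AC50: secreted prostaglandin E2 measured by ELISA in LPS-stimulated co-culture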
In short: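 PGE2 release measured by ELISA in an LPS-activated co-culture of human umbilical vein endothelial cells and peripheral blood mononuclear cells, read at 24 h post-dosing. DMSO served as baseline for bidirectional curve fitting.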

[3] = read-out: Macrophage colony-stimulating factor (MCSF), CSF1 (gene 1435); test: BSK_LPS_MCSF: BioMAP Diversity Plus: LPS Assay for Macrophage colony-stimulating factor (MCSF) Biomarker Activity (AID 2283083)
In short: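 Compound is added to a human vascular primary co-culture of umbilical vein endothelium and blood mononuclear cells. After 24 h, M-CSF is quantified by ELISA. Signal changes are fitted in both directions against DMSO.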

[4] = read-out: Tissue Factor, F3 (gene 2152); test: BSK_LPS_TissueFactor: BioMAP Diversity Plus: LPS Assay for Tissue Factor Biomarker Activity (AID 2283084)
In short: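 In this co-culture system of umbilical vein endothelium with PBMC, stimulated with LPS, cell-surface CD142 is detected by ELISA at 24 h. Endpoint values derive from bidirectional fitting, DMSO serving as baseline.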

[5] = read-out: Tumor necrosis factor (Homo sapiens) (UniProt P01375); test: BSK_LPS_TNFa: BioMAP Diversity Plus: LPS Assay for Tumour Necrosis Factor alpha (TNFa) Biomarker Activity (AID 2283085);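 for AC50: TNFa protein level quantified by ELISA in the co-culture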
In short: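 TNFa was quantified by ELISA in LPS-activated co-cultures of human endothelial cells and PBMC, 24 h post-dosing. Both increases and decreases versus DMSO were fitted.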

[6] = read-out: Vascular cell adhesion molecule 1 (VCAM1), VCAM1 (gene 7412); test: BSK_LPS_VCAM1: BioMAP Diversity Plus: LPS Assay for Vascular cell adhesion molecule 1 (VCAM1) Biomarker Activity (AID 2283086)
In short: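 VCAM-1 quantified by ELISA in an LPS-activated co-culture of human endothelial cells and peripheral blood mononuclear cells, read 24 h post-treatment. Fitted in both directions versus DMSO; parallel SRB staining flags overt cytotoxicity.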

[7] = read-out: CD38, CD38 (gene 952); test: BSK_SAg_CD38: BioMAP Diversity Plus: SAg Assay for CD38 Biomarker Activity (AID 2283087)
In short: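 CD38 quantified by ELISA (fluorescence) in a superantigen-activated endothelial cell–PBMC co-culture at 24 h post-dose. Activity fitted in both directions relative to DMSO; parallel SRB and Alamar Blue cytotoxicity read-outs.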

[8] = read-out: CD40, CD40 (gene 958); test: BSK_SAg_CD40: BioMAP Diversity Plus: SAg Assay for CD40 Biomarker Activity (AID 2283088)
In short: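 Fluorescence ELISA read-out of CD40 from umbilical vein endothelium plus peripheral blood mononuclear cells, sampled 24 h after dosing. Values come from bidirectional curve fitting with DMSO as baseline.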

[9] = read-out: CD69, CD69 (gene 969); test: BSK_SAg_CD69: BioMAP Diversity Plus: SAg Assay for CD69 Biomarker Activity (AID 2283089);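 for AC50: cell surface CD69 protein quantified by ELISA with fluorescence detection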
In short: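 Values derive from bidirectional fitting relative to DMSO vehicle. Cells: umbilical vein endothelium plus peripheral blood mononuclear cells, treated 24 h before fluorescent ELISA for CD69.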

[10] = read-out: Interleukin-1 alpha (IL1a), IL1A (gene 3552); test: BSK_LPS_IL1a: BioMAP Diversity Plus: LPS Assay for Interleukin-1 alpha (IL1a) Biomarker Activity (AID 2283080)
In short: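 Measured: IL-1 alpha via ELISA at 24 h in LPS-activated human umbilical vein endothelium–PBMC co-culture. Baseline: DMSO, bidirectional fitting.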

Tumor necrosis factor (Homo sapiens), sequence (P01375 whole entry, looked up): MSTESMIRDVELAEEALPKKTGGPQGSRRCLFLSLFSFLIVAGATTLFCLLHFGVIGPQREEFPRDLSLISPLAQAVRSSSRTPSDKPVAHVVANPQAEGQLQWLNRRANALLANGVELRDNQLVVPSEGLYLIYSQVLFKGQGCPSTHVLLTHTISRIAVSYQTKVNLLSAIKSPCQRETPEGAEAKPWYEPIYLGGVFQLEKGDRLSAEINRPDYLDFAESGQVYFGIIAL

Row | Structure (SMILES) | outcome [1] | AC50 [2] | outcome [3] | outcome [4] | AC50 [5] | AC50 [6] | outcome [6] | outcome [7] | AC50 [8] | AC50 [9] | outcome [2] | outcome [5] | outcome [8] | outcome [9] | AC50 [1] | AC50 [3] | AC50 [4] | AC50 [7] | outcome [10]
1 | OCC(F)(OC(F)(F)C(F)(OC(F)(F)C(F)(F)C(F)(F)F)C(F)(F)F)C(F)(F)F (stereo unspecified) | inactive | 5.49 µM (active) and 5.04 µM (active) | inactive | inactive | 5.64 µM (active) and 5.47 µM (active) | 5.05 µM (active) | inactive | inactive | 2.38 µM (active) and 2.34 µM (active) | 3.33 µM (active) and 713 nM (active) |  |  |  |  |  |  |  |  | 
2 | NC(=O)c1c(Cl)cccc1Cl | inactive |  | inactive | inactive |  |  | inactive | inactive |  |  | inactive | inactive | inactive | inactive |  |  |  |  | 
3 | C=C(C)C(=O)OCCC(F)(F)C(F)(F)C(F)(F)C(F)(F)C(F)(F)C(F)(F)C(F)(F)C(F)(F)F | inactive |  | inactive | inactive |  | 1.22 µM (active) | inactive | inactive |  |  | inactive | inactive | inactive | inactive |  |  |  |  | 
4 | CC(C)(C)c1cccc(O)c1 | inactive |  | inactive | inactive |  |  | inactive | inactive |  |  | inactive | inactive | inactive | inactive |  |  |  |  | 
5 | CCCCCCCCCC(=O)OCC | inactive |  | inactive | inactive |  |  | inactive | inactive |  |  | inactive | inactive | inactive | inactive |  |  |  |  | 
6 | CCCCOCCOCCO | inactive |  | inactive | inactive |  |  | inactive | inactive |  |  | inactive | inactive | inactive | inactive |  |  |  |  | 
7 | C=CC(=O)OCC(CO)(COC(=O)C=C)COC(=O)C=C |  | 0.118 µM (active) |  |  | 163 nM (active) | 0.14 µM (active) |  |  | 0.696 µM (active) | 0.384 µM (active) |  |  |  |  | 0.0816 µM (active) | 379 nM (active) | 576 nM (active) | 0.34 µM (active) | 
8 | CC(=O)c1ccc(C)cc1 | inactive |  | inactive | inactive |  |  | inactive | inactive |  |  | inactive | inactive | inactive | inactive |  |  |  |  | 
9 | O=S1(=O)CC(Cl)(Cl)C(Cl)(Cl)C1 |  |  |  |  | 938 nM (active) | 0.797 µM (active) |  |  | 0.48 µM (active) | 0.486 µM (active) | inactive |  |  |  | 1.76 µM (active) | 710 nM (active) | 538 nM (active) | 0.35 µM (active) | 
10 | C=C1CC/C=C(\C)CC[C@@H]2[C@@H]1CC2(C)C | inactive | 3.97 µM (active) |  |  |  | 29.4 µM (active) |  |  | 31.7 µM (active) | 32.8 µM (active) |  | inactive |  |  |  | 31600 nM (active) | 5050 nM (active) | 30.7 µM (active) | 
11 | CC1=CC(C)C(C=O)C(C)C1 (stereo unspecified) (tested in a mixture with another compound) | inactive |  | inactive | inactive |  |  | inactive | inactive |  |  | inactive | inactive | inactive | inactive |  |  |  |  | 
12 | COC(=O)c1ccc(C(=O)OC)cc1 | inactive |  | inactive | inactive |  |  | inactive | inactive |  |  | inactive | inactive | inactive | inactive |  |  |  |  | 
13 | CC/C(=C(\c1ccccc1)c1ccc(OCCN(C)C)cc1)c1ccccc1 |  | 33.6 µM (active) |  |  | 28.6 µM (active) and 17.4 µM (active) | 24.3 µM (active) and 13.6 µM (active) |  |  | 9.12 µM (active) and 6.03 µM (active) | 8.89 µM (active) and 8.09 µM (active) | inactive |  |  |  | 28.3 µM (active) and 12.4 µM (active) | 15.3 µM (active) and 8.1 µM (active) | 29.1 µM (active) and 20 µM (active) | 8.87 µM (active) and 7.95 µM (active) | 
14 | C[C@]12CC[C@@H]3c4ccc(O)cc4CC[C@H]3[C@@H]1CC[C@@H]2O | inactive |  | inactive | inactive |  | 16.5 µM (active) |  |  | 15.8 µM (active) | 20 µM (active) | inactive | inactive |  |  |  |  |  | 16.7 µM (active) | inactive
15 | c1ccc(OCCOc2ccccc2)cc1 | inactive |  | inactive | inactive |  |  | inactive | inactive |  |  | inactive | inactive | inactive | inactive |  |  | 5170 nM (active) | 1.49 µM (active) | 
16 | CC(C)CCCC(C)(C)O | inactive |  | inactive | inactive |  |  | inactive | inactive |  |  | inactive | inactive | inactive | inactive |  |  |  |  | 
17 | COc1ccccc1NC(=O)CC(C)=O | inactive |  | inactive | inactive |  |  | inactive | inactive |  |  | inactive | inactive | inactive | inactive |  |  |  |  | inactive
18 | CCCCCCCCCCCCS |  | 3.97 µM (active) |  | inactive |  | 20 µM (active) |  |  | 20 µM (active) | 20 µM (active) |  | inactive |  |  | 33.3 µM (active) | 31400 nM (active) |  | 28.6 µM (active) | 
19 | CCOC(=O)CCCCCCCCC(=O)OCC | inactive |  | inactive | inactive |  |  | inactive | inactive |  |  | inactive | inactive | inactive | inactive |  |  |  |  | 
20 | O=C(O)C(F)(F)OC(F)(F)C(F)(F)OC(F)(F)C(F)(F)C(F)(F)C(F)(F)F | inactive | 15 µM (active) and 11.1 µM (active) | inactive | inactive |  | 24.4 µM (active) | inactive | inactive | 44 µM (active) | 34.2 µM (active) |  | inactive | inactive | inactive |  |  |  | 41.9 µM (active) | inactive
21 | CCCO[Si](OCCC)(OCCC)OCCC | inactive |  | inactive | inactive |  |  | inactive | inactive |  |  | inactive | inactive | inactive | inactive |  |  |  |  | 
